# The source made the active and inactive calls.
# Key:
# [1] = system: Human papillomavirus type 1a protein E7 (residues 44-93); assay: HPV1a E7 fragment binders on microarrays, primary screen, biochemical, small-molecule microarray, residues 44-93, 635 nm fluorescence (AID 1108); settings: small-molecule microarray binding, fluorescence 635 nm; higher = more signal;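 also: E7 fragment applied at 1 µg/mL in TBST for 1 h at 4 C; score combines spot fluorescence with its signal to noise ratio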
# [2] = modulators of HCV replicon luciferase signal, primary screen, HCV replication inhibitor project, Huh7 cells, luciferase reporter (AID 1109); settings: 48 h, higher = more signal;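 also: huh7 hepatoma cells harbouring a luciferase neomycin HCV replicon reporter; luciferase luminescence as measure of HCV replicon replication; test concentration not given here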
# [3] = molecular target: Left-right determination factor 2 (Homo sapiens) (UniProt O00292); assay: LEFTY2 binders on small-molecule microarrays, primary screen, biochemical, small-molecule microarray, 635 nm fluorescence scan (AID 1110); settings: LEFTY2 binding, higher = more signal
# [4] = molecular target: Calmodulin-1 (Homo sapiens) (UniProt P0DP23); assay: CALM1 binders on microarrays, EGTA buffer, profiling panel, biochemical, small-molecule microarray, Cy5-labelled CALM1 (AID 1111); settings: Cy5-CALM1 binding fluorescence, higher = more signal;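 also: labelled calmodulin applied in Tris saline Tween buffer holding calcium plus EGTA and DTT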
# [5] = molecular target: Calmodulin-1 (Homo sapiens) (UniProt P0DP23); assay: calcium-bound CALM1 binders on microarrays, profiling panel, artefact control for SMM control-protein annotation, biochemical, small-molecule microarray, Cy5-labelled CALM1, plus calcium (AID 1112); settings: Cy5-CALM1 binding fluorescence, higher = more signal;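 also: score merges spot fluorescence with signal to noise from triplicate slides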
# [6] = small-molecule microarray binders of probe aWnt5a, primary screen, biochemical, biotinylated probe, 635/667 nm fluorescence (AID 1113); settings: higher = more signal;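 also: score merges 667 nm fluorescence intensity with signal-to-noise per printed feature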
# [7] = small-molecule microarray binders of probe aShh, primary screen, biochemical, biotinylated probe, 635/667 nm fluorescence (AID 1114); settings: higher = more signal;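 also: probe is biotin-labelled aShh protein from a stem cell growth factor screen; measures binding of labelled protein to compounds printed on the slide; score merges feature fluorescence at 667 nm with signal-to-noise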
# [8] = small-molecule microarray binders of probe aNog, primary screen, biochemical, biotinylated probe, 635/667 nm fluorescence (AID 1115); settings: higher = more signal;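 also: probe is biotinylated aNog protein used at 0.15 µg/mL for 1 h at 4 C; z-score combines 667 nm fluorescence of each spot with its signal to noise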
# [9] = molecular target: Torsin-1A-interacting protein 1 (Homo sapiens) (UniProt Q5JTV8); assay: LAP1 binders from COS7 cell lysate, primary screen, small-molecule microarray, 635/667 nm fluorescence (AID 1116); settings: COS7-hLAP1 lysate binding, 635 nm fluorescence, higher = more signal
# [10] = molecular target: Alpha-bungarotoxin (Bungarus multicinctus) (UniProt P60615); assay: alpha-bungarotoxin binders on microarray, profiling panel, artefact control for SMM control protein annotation, biochemical, small-molecule microarray, Alexa647 label, 635/667 nm fluorescence (AID 1117); settings: alpha-BTX-A647 binding fluorescence, higher = more signal
# [11] = molecular target: Albumin (Bos taurus) (UniProt P02769); assay: bovine serum albumin binders on microarray, profiling panel, artefact control for SMM control protein annotation, biochemical, small-molecule microarray, Alexa647 label, 635/667 nm fluorescence (AID 1118); settings: BSA-A647 binding, fluorescence 635 nm, higher = more signal;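 also: score merges 667 nm emission intensity and signal-to-noise per printed compound spot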
# [12] = small-molecule microarray binders of probe aXIP, primary screen, biochemical, NeuroSMM set, 635/667 nm fluorescence (AID 1119); settings: higher = more signal, called active from +8 up or from −8 down;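 also: probe is the protein aXip251-270 applied at 1 µg/mL to compound-printed slides; binding of probe to printed compounds measured as 667 nm fluorescence plus signal to noise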
# [13] = small-molecule binders of probe aNOTCH3, primary screen, biochemical, small-molecule microarray, 635/667 nm fluorescence (AID 1120); settings: higher = more signal;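 also: probe is a biotin-tagged antibody raised against NOTCH3 rather than NOTCH3 protein; score merges spot fluorescence near 667 nm with spot signal to noise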
# [14] = small-molecule binders of probe aNOTCH2, primary screen, biochemical, small-molecule microarray, 635/667 nm fluorescence (AID 1121); settings: higher = more signal;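 also: score merges feature fluorescence read at 667 nm with its signal to noise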
# [15] = molecular target: Carbonic anhydrase 2 (Homo sapiens) (UniProt P00918); assay: CAII small-molecule binders, profiling panel, biochemical, small-molecule microarray, Alexa647-labelled CAII (AID 1122); settings: CAII-A647 binding fluorescence, higher = more signal
# [16] = COS7 lysate on small-molecule microarray, probe aHis, 635 nm (AID 1123); settings: COS7 cell lysate, fluorescence, higher = more signal;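 also: z-score combines 667nm fluorescence intensity with signal-to-noise per printed compound spot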
# [17] = compound binding in COS7 lysate, probe aLAP1, primary screen, cell lysate, small-molecule microarray (AID 1124); settings: probe aLAP1, fluorescence, higher = more signal;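 also: lysate comes from COS7 cells expressing LAP1 and is applied at 0.3 µg/mL; score merges spot fluorescence near 667 nm with signal-to-noise over triplicate slides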
# [18] = system: Sam68 (KHDRBS1); assay: Sam68 small-molecule binders, primary screen, biochemical, small-molecule microarray, 635 nm fluorescence (AID 1125); settings: small-molecule microarray binding, higher = more signal;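 also: score merges 667 nm channel intensity with signal to noise over triplicate slides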
# [19] = system: Chordin-like protein 2 (CHRDL2); assay: CHRDL2 small-molecule binders, primary screen, biochemical, small-molecule microarray, 635 nm fluorescence (AID 1126); settings: small-molecule microarray binding, fluorescence 635 nm; higher = more signal;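 also: printed compound slides probed with Chrdl2 protein at 4 µg/mL for 1 h at 4 C; score merges 667 nm emission intensity with signal to noise over three replicate slides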
# [20] = molecular target: Concanavalin-A (Canavalia ensiformis) (UniProt P02866); assay: ConA small-molecule binders, primary screen, artefact control for SMM control protein annotation, biochemical, small-molecule microarray, Alexa647 label, 635 nm (AID 1127); settings: ConA-A647 binding fluorescence, higher = more signal;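 also: z combines 667 nm emission intensity with signal-to-noise across three replicate slides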
# Concanavalin-A (Canavalia ensiformis), sequence (P02866 whole entry, looked up): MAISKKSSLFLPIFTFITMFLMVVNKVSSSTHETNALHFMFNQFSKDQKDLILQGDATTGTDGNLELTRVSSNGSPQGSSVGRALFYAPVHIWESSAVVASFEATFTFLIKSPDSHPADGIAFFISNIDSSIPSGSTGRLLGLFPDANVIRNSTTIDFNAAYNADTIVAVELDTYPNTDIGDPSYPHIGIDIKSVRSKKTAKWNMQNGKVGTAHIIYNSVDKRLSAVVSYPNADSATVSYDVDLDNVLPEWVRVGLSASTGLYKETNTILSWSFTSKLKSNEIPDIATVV
# Alpha-bungarotoxin (Bungarus multicinctus), sequence (P60615 whole entry, looked up): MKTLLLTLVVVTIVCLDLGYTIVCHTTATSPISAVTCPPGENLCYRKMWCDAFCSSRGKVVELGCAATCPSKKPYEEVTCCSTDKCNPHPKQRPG
# Left-right determination factor 2 (Homo sapiens), sequence (O00292 whole entry, looked up): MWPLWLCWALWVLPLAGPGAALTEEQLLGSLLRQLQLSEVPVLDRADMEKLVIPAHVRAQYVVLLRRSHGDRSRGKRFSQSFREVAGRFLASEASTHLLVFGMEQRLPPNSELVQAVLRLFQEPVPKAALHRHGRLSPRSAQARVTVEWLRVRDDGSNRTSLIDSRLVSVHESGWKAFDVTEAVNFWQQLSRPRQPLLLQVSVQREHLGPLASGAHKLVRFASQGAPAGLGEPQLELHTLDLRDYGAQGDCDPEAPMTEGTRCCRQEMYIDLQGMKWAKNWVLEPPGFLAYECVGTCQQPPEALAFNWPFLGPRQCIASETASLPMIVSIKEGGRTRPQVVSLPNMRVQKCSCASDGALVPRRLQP
# Albumin (Bos taurus), sequence (P02769 whole entry, looked up): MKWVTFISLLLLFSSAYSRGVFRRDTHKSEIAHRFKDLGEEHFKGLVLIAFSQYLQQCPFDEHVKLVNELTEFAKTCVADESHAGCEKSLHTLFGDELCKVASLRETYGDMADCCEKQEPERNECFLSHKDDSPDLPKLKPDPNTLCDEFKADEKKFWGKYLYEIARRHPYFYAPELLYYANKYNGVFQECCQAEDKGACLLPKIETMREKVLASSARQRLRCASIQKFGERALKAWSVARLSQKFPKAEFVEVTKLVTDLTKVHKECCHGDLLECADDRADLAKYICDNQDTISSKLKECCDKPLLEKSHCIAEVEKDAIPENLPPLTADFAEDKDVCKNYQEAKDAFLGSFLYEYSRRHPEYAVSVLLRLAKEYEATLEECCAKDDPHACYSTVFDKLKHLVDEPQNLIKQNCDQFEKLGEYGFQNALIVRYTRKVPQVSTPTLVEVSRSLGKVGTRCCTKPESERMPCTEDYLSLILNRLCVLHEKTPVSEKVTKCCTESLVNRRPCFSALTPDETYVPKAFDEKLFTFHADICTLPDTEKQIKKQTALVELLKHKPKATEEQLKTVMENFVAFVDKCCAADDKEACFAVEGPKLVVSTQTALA
# Torsin-1A-interacting protein 1 (Homo sapiens), sequence (Q5JTV8 whole entry, looked up): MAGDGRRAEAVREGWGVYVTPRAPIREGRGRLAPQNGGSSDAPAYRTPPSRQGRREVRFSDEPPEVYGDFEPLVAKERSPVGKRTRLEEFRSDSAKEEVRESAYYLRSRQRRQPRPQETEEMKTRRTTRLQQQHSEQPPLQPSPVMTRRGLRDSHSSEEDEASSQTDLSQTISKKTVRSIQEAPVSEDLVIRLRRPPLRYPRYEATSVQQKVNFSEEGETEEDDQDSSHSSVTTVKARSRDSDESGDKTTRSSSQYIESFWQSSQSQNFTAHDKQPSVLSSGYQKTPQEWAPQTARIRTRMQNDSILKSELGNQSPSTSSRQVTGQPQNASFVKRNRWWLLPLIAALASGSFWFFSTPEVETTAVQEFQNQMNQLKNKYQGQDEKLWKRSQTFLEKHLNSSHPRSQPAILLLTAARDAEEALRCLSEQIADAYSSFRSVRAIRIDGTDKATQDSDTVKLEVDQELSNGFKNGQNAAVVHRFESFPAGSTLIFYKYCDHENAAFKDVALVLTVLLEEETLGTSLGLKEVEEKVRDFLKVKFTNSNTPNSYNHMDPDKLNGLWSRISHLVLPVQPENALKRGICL
Structure (SMILES),composite z-score [1],z-score [2],composite z-score [3],composite z-score [4],composite z-score [5],composite z-score [6],composite z-score [7],composite z-score [8],composite z-score [9],composite z-score [10],composite z-score [11],composite Z-score [12],composite z-score [13],composite z-score [14],composite z-score [15],composite z-score [16],composite z-score [17],composite z-score [18],composite z-score [19],composite z-score [20]
C=C(COC)/C(=C/C[C@@H](OC(=O)c1ccncc1)c1cccc(OCCO)c1)c1cnc2ccccc2c1,0.429,-3.87,1.04,1.3,-0.102,-0.0161,0.259,0.581,1.54,3.87,0.716,0.161 (inactive),0.43,0.0815,1.01,1.91,0.919,1.31,1.44,1.24
O=c1cccc(-c2cccc(Cl)c2)o1,0.0546,0.268,0.128,-0.137,-0.137,-0.228,-0.338,-0.229,0.432,0.0698,0.271,1.25 (inactive),-0.0164,-0.161,-0.0655,0.043,0.275,0.159,0.0809,0.164
Cc1ccc(F)cc1S(=O)(=O)N[C@@H]1CCN(Cc2ccc(Oc3ccccc3)cc2)C1,-1.39,-3.67,0.74,-1.08,-0.466,-0.147,-0.195,-0.388,-0.104,0.471,-0.274,-0.608 (inactive),0.154,-0.165,0.304,-0.13,-0.305,-0.68,0.861,-0.905
C[C@@H](OCc1ccccc1)C1NC(=O)[C@@]23C(=O)N[C@@H](Cc4ccccc4)C2[C@H](C)[C@@]2(C)O[C@H]2C3/C=C/C/C=C\CNC(=O)CNC1=O (stereo not given in full),-0.816,-0.712,0.367,-1.15,-1.02,-0.199,-0.179,-0.323,-0.143,-1.56,0.651,0.536 (inactive),-0.0647,-0.133,0.721,-0.282,0.234,-1.28,0.0667,-2.32
CN1C(=O)C2C(C1=O)C1C=C(c3ccc(CO)cc3)C2C(c2cccs2)N1Cc1cccc(OC(F)(F)F)c1 (stereo not given),1.4,-1.3,0.526,1.1,0.334,0.0077,-0.0749,-0.251,0.291,1.43,0.866,-0.228 (inactive),0.0824,-0.152,0.47,1.98,0.37,1.28,0.0434,1.08
NCCCCCCNC(=O)[C@H]1C[C@H]2C(=O)N[C@@H](Cc3ccccc3)C(=O)N2[C@H]1c1ccc(O)cc1,0.74,0.914,0.338,1.44,1.17,-0.0033,-0.1,-0.0496,1.21,1.55,0.855,0.126 (inactive),-0.0048,-0.176,0.778,0.734,0.205,1.03,-0.14,1.2
CN(C)CCCNC(=O)[C@@]1(C)c2ccccc2C(=O)N(Cc2cc(C(F)(F)F)cc(C(F)(F)F)c2)[C@H]1c1ccc(CO)cc1,-0.488,-1.85,-1.31,0.139,0.0751,-0.118,-0.134,-0.484,-0.54,-0.779,0.193,0.222 (inactive),-0.0984,-0.0341,0.485,0.155,0.0017,-0.546,-1.03,-1.04
CC=CC(O)C1C=CC2C(=O)N(C)C(=O)C2N1N1CCCCC1 (stereo not given),1.15,0.121,0.364,1.41,0.127,0.0559,-0.151,-0.39,0.923,1.1,1.01,0.298 (inactive),0.16,0.0701,0.783,2.48,0.466,1.27,-0.0061,0.915
O=C(CS)NCCCCCCNC(=O)[C@@H]1C[C@@H]2C(=O)N3CCC[C@H]3C(=O)N2[C@@H]1c1cccc(OCCO)c1,1.41,0.0871,0.289,1.49,0.36,0.206,-0.0866,0.0482,1.41,2.16,0.848,-0.19 (inactive),-0.225,0.0063,0.635,2.81,-0.0386,1.3,0.454,1.1
CCOc1cc(C(O)C2C=CC3C(=O)N(C)C(=O)C3N2N2CCCCC2)ccc1O (stereo not given),0.0912,0.403,0.298,-0.0003,-0.393,0.0173,0.199,0.243,-0.283,0.676,0.534,0.293 (inactive),0.135,-0.0106,0.709,0.733,0.14,0.0667,0.278,0.852
CCN(CC)c1ccc(N2CC=CC34O[C@@H]5/C=C\CCC(C)OC(=O)C5[C@H]3C(=O)N(CCO)[C@@H]4C2=O)cc1 (stereo not given in full),1.14,-1.35,-1.05,-0.653,-0.897,-0.148,0.147,-0.0503,2.67,-0.699,-0.694,0.736 (inactive),-0.152,-0.132,0.818,1.87,0.711,0.153,-1.01,-0.242
